# Measurements published in PubChem BioAssay AID1117300 (National Center for Advancing Translational Sciences (NCATS), 2015).
# The source made the active and inactive calls. Calls follow the shape of the full dose curve.
# Details: Ebola virus entry assay, ratio channel readout
SMILES,outcome,AC50
COC1=CC(=O)C[C@@H](C)[C@]12Oc1c(Cl)c(OC)cc(OC)c1C2=O,inactive,–
CCCSc1ccc2nc(NC(=O)OC)[nH]c2c1,inactive,–
CO[C@H]1C[C@@H]2CC[C@@H](C)[C@@](O)(O2)C(=O)C(=O)N2CCCC[C@@H]2C(=O)O[C@H]([C@@H](C)C[C@@H]2CC[C@H](O)[C@H](OC)C2)CC(=O)[C@H](C)C=C(C)[C@@H](O)[C@@H](OC)C(=O)[C@H](C)C[C@H](C)C=CC=CC=C1C,inactive,–
CCC1=C[C@@H]2CN(C1)Cc1c([nH]c3ccccc13)[C@@](C(=O)OC)(c1cc3c(cc1OC)N(C)[C@H]1[C@@](O)(C(=O)OC)[C@H](OC(C)=O)[C@]4(CC)C=CCN5CC[C@]31[C@@H]54)C2,–,86.3 nM (active)
C[C@@H]1O[C@@H](O[C@H]2CC[C@@]3(C)[C@H](CC[C@@H]4[C@H]3C[C@@H](O)[C@]3(C)[C@@H](C5=CC(=O)OC5)CC[C@]43O)C2)C[C@H](O)[C@@H]1O[C@H]1C[C@H](O)[C@H](O[C@H]2C[C@H](O)[C@@H](O)[C@@H](C)O2)[C@H](C)O1 (stereo in doubt),inactive,–
CC[C@]1(O)C[C@H]2CN(CCc3c([nH]c4ccccc34)[C@@](C(=O)OC)(c3cc4c(cc3OC)N(C=O)[C@H]3[C@@](O)(C(=O)OC)[C@H](OC(C)=O)[C@]5(CC)C=CCN6CC[C@]43[C@@H]65)C2)C1,–,153 nM (active)
CCN(CC)CCNC(=O)c1c(C)[nH]c(/C=C2\C(=O)Nc3ccc(F)cc32)c1C,–,2170 nM (active)
CCCCc1oc2ccc(NS(C)(=O)=O)cc2c1C(=O)c1ccc(OCCCN(CCCC)CCCC)cc1,–,3850 nM (active)
CC[C@H]1OC(=O)[C@H](C)[C@@H](O[C@H]2C[C@@](C)(OC)[C@@H](O)[C@H](C)O2)[C@H](C)[C@@H](O[C@@H]2O[C@H](C)C[C@H](N(C)C)[C@@H]2O)[C@](C)(O)C[C@@H](C)CN(C)[C@H](C)[C@@H](O)[C@]1(C)O,–,6110 nM (active)
Cc1nnc(C(C)C)n1C1C[C@H]2CC[C@@H](C1)N2CC[C@H](NC(=O)C1CCC(F)(F)CC1)c1ccccc1 (stereo not given in full),inactive,–
CN1CCN(CCCN2c3ccccc3Sc3ccc(C(F)(F)F)cc32)CC1,–,7690 nM (active)
COC(=O)Nc1nc2ccc(C(=O)c3cccs3)cc2[nH]1,–,544 nM (active)
CC[C@H]1OC(=O)[C@H](C)[C@@H](O[C@H]2C[C@@](C)(OC)[C@@H](O)[C@H](C)O2)C(C)[C@@H](O[C@@H]2O[C@H](C)C[C@H](N(C)C)[C@@H]2O)[C@](C)(OC)C[C@@H](C)C(=O)[C@H](C)[C@@H](O)[C@]1(C)O (stereo not given in full),inactive,–
CO[C@H]1C[C@@H]2CC[C@@H](C)[C@@](O)(O2)C(=O)C(=O)N2CCCC[C@@H]2C(=O)O[C@H]([C@H](C)C[C@@H]2CC[C@H](OCCO)[C@H](OC)C2)CC(=O)[C@H](C)C=C(C)[C@@H](O)[C@@H](OC)C(=O)[C@H](C)C[C@H](C)C=CC=CC=C1C,inactive,–
CC[C@]1(O)C[C@@H]2CN(CCc3c([nH]c4ccccc34)[C@@](C(=O)OC)(c3cc4c(cc3OC)N(C)[C@H]3[C@@](O)(C(=O)OC)[C@H](OC(C)=O)[C@]5(CC)C=CCN6CC[C@]43[C@@H]65)C2)C1,–,122 nM (active)
CCCNCC(O)COc1ccccc1C(=O)CCc1ccccc1 (stereo not given),inactive,–
CN(C)CCOc1ccc(/C(=C(/CCCl)c2ccccc2)c2ccccc2)cc1,–,1090 nM (active)
COC(=O)Nc1nc2ccc(C(=O)c3ccccc3)cc2[nH]1,inactive,–
C[C@]12CC[C@@H]3c4ccc(O)cc4C[C@@H](CCCCCCCCCS(=O)CCCC(F)(F)C(F)(F)F)[C@H]3[C@@H]1CC[C@@H]2O (stereo not given in full),inactive,–
COc1cccc2c1C(=O)c1c(O)c3c(c(O)c1C2=O)C[C@@](O)(C(C)=O)C[C@H]3O[C@H]1C[C@H](N)[C@H](O)[C@H](C)O1,–,2730 nM (active)
